Among all 650,000 compounds or so, about 5,900 (0.91%) were called active. No stated cut-off is given here; in the data, active means inhibition above about 50%; inactive means the rest. The full list was thinned out, with actives kept by preference.
biological target: Microphthalmia-associated transcription factor (Homo sapiens) (UniProt O75030); test: MITF inhibitors, primary screen, biochemical, AlphaScreen, human (AID 1259374); settings: AlphaScreen MITF homodimerization, bead proximity signal; at 2.6 µM; active compounds read high;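 further: 0% = vehicle wells with protein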
Sequence (O75030 whole entry, looked up): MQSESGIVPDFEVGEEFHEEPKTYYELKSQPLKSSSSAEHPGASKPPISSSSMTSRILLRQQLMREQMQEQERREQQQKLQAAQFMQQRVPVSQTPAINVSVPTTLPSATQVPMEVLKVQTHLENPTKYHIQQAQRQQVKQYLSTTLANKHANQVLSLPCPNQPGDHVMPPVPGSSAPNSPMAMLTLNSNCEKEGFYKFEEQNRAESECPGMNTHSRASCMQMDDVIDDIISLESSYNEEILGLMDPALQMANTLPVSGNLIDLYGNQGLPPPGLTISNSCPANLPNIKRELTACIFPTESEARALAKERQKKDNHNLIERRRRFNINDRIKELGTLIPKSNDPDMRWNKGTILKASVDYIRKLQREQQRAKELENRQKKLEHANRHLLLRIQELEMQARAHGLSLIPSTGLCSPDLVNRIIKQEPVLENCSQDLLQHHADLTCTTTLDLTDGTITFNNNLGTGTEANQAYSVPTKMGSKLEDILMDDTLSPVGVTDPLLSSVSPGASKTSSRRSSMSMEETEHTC

| Structure (SMILES) | inhibition |
| --- | --- |
| Cc1cc(S(=O)(=O)NCc2ccc3c(c2)OCO3)ccc1-n1cnnn1 | 11.8% (inactive) |
| CCOC(=O)COc1cc2occ(Oc3cnn(-c4ccccc4)c3)c(=O)c2cc1CC | 9.58% (inactive) |
| Cc1ccc(OCC(=O)N2CCC(C(=O)O)CC2)cc1C | 6.47% (inactive) |
| Cc1cn2c(=O)c(C(=O)Nc3ccc(Br)c(C)c3)cnc2s1 | 3.85% (inactive) |
| CCOC(=O)C1=C(C)N=c2s/c(=C\c3c[nH]c4ccccc34)c(=O)n2C1c1ccc(OC)c2ccccc12 (stereo not drawn) | 12.2% (inactive) |
| NS(=O)(=O)c1cccc(NC(=O)COc2ncnc3sc(-c4ccccc4)cc23)c1 | 51.8% (active) |
| CC1CCc2sc(NC(=O)c3ccccc3[N+](=O)[O-])c(C#N)c2C1 (stereo not drawn) | 11.5% (inactive) |
| COc1ccc(OC)c(CN2CCC(C(=O)NCC(C)C)CC2)c1 | 10.5% (inactive) |
| O=C(CC(Nc1ccc2ccccc2c1)c1cccnc1)c1ccccc1 (stereo not drawn) | 1.3% (inactive) |
| CS(=O)(=O)N(Cc1ccccc1)c1ccccc1C(=O)N1CCCCCC1 | -12% (inactive) |
| COc1ccc(OC)c(CN2CCC3(CCC(CNC(C)=O)O3)CC2)c1 (stereo not drawn) | -3.91% (inactive) |
| CCCCC(C(=O)O)N1C(=O)/C(=C2/C(=O)N(C(C)=O)c3ccccc32)SC1=S (stereo not drawn) | 6.57% (inactive) |
| Clc1cccc(CN2CCN(C3CCCC3)CC2)c1 | 67.8% (active) |
| CN1CCN(CCCCOc2ccc(C#N)cc2)CC1 | 1.14% (inactive) |
| CCOC(=O)c1ccc(-n2c(=S)sc3c2nc(SCC(=O)N2CCCC2)n2c4ccccc4nc32)cc1 | -3.4% (inactive) |
| CC1CN(C(=O)COC(=O)/C=C/c2ccco2)CC(C)O1 (stereo not drawn) | 16.4% (inactive) |
| CSc1cccc(NC(=O)C2C3C=CC4(O3)C2C(=O)N(C2CCCC(C)C2C)C4C(=O)NC2CCCCC2)c1 (stereo not drawn) | -2.61% (inactive) |
| COc1ccc(Cn2nnc(C(=O)Nc3cccc(Cl)c3)c2N)cc1 | 61.4% (active) |
| CC(=O)c1ccc(OCC(=O)N2CCOCC2)cc1 | -0.62% (inactive) |
| O=C1CCCN1CCn1cnc2c(Nc3ccc(N4CCOCC4)cc3)nc(NCc3ccc4c(c3)OCO4)nc21 | 15.2% (inactive) |
| O=C(Nc1cccc(Br)c1)N1CCC(CN2CCCC2)CC1 | 5.45% (inactive) |

| Structure (SMILES) | inhibition |
| --- | --- |
| COc1ccc(NC(=O)Cn2nnc(C(=O)Nc3cc(Cl)ccc3OC)c2N)cc1 | -3.11% (inactive) |
| Cc1cc(NC(=O)Cc2ccccc2)n(-c2nc(C)c(C)c(=O)[nH]2)n1 | 24.5% (inactive) |
| Cc1ccc(C(=O)N/N=C\c2ccc(-c3ccc(Br)cc3)o2)cn1 | 8.68% (inactive) |
| CCN1CCN(Cc2c(O)ccc3cc(-c4ccccc4)c(=O)oc23)CC1 | 2.19% (inactive) |
| COc1cc(CN2CCC(O)CC2)cc(OC)c1OC | 20.4% (inactive) |
| COc1ccccc1N(CN1CCCC1=O)C(=O)c1cc(C)cc(C)c1 | 3.77% (inactive) |
| COc1cccc(C(=O)NCCSc2ncc(-c3ccc(C)cc3)[nH]2)c1 | 8.31% (inactive) |
| C=CCN=Cc1c(C)[nH]n(-c2ccc([N+](=O)[O-])cc2)c1=O | 0.33% (inactive) |
| Cc1sc(NC(=O)c2ccco2)c(C(c2ccccn2)N2CCN(C)CC2)c1C (stereo not drawn) | 12.4% (inactive) |
| CCCCCCOC(=O)c1ccc(-c2ccc(-c3ccc(C(=O)OCCCCCC)cc3)cc2)cc1 | 14.5% (inactive) |
| CCCCC(=O)NCc1ccc(F)cc1 | 56.8% (active) |
| CCOC(=O)N1CCN(Cc2cc(Br)c(OC)cc2OC)CC1 | 8.78% (inactive) |
| CCCS(=O)(=O)N1CCC(O)(c2cccnc2)CC1 | 13.4% (inactive) |
| CCN(CC)c1ccc(C2C3=C(CC(C)(C)CC3=O)Nc3ccccc3N2C(=O)Cc2ccccc2)cc1 (stereo not drawn) | 2.82% (inactive) |
| COc1ccccc1NC1=C/C(=N/S(=O)(=O)c2ccc(F)cc2)c2ccccc2C1=O | 67.4% (active) |
| Cc1cc(NC(=O)CCC(=O)N(CC(=O)NC2CCCC2)c2ccc(F)cc2)no1 | -6.06% (inactive) |
| O=C(O)CN1C(=O)/C(=C\c2ccc(O)c(Br)c2)SC1=S | 17.2% (inactive) |
| CCOC(=O)C1CCCN(c2c(OCC)c(=O)c2=O)C1 (stereo not drawn) | -5.33% (inactive) |
| CCN(Cc1ccccc1)Cc1cc(OC)c(OC)c(OC)c1 | 5.59% (inactive) |
| CC(CCn1cccn1)NC(=O)CCc1nnc(-c2ccccc2)o1 (stereo not drawn) | 1.03% (inactive) |
| Cc1ccc(C(C)(C)C)c(OCCN2CCNCC2)c1 | 46.6% (inactive) |

| Structure (SMILES) | inhibition |
| --- | --- |
| CCN1CCN(CCOc2ccc(-c3ccccc3)cc2)CC1 | 76.4% (active) |
| Cc1cc(-c2ccc(S(=O)(=O)NC3CCC(C)CC3)cc2)on1 (stereo not drawn) | 4.94% (inactive) |
| O=C(CSc1ncnc2ccccc12)Nc1nc2ccccc2s1 | 4.66% (inactive) |
| COc1cc(CN(CCCN(C)C)CCCN(C)C)cc(OC)c1 | 45.5% (inactive) |
| Cc1nc2sc(C(c3ccco3)N3CCC4(CC3)OCCO4)c(O)n2n1 (stereo not drawn) | 13.4% (inactive) |
| Cc1cc(-n2c(C)nc3ccccc3c2=O)ccc1NS(=O)(=O)c1ccccc1 | -5.82% (inactive) |
| CCc1cccc(OCCOCCn2ccnc2)c1 | 65.1% (active) |
| CC(=O)N1CCc2cc(Br)cc(S(=O)(=O)N3CCN(Cc4ccccc4)CC3)c21 | 13.2% (inactive) |
| COc1ccc(CN2CCC(C(N)=O)CC2)cc1OC | 1.23% (inactive) |
| CC(C)c1ccc(C2/C(=C(/O)c3ccccc3)C(=O)C(=O)N2CCN(C)C)cc1 (stereo not drawn) | 57.4% (active) |
| O=C(COc1ccccc1)NCc1cccnc1 | -5.7% (inactive) |
| Cc1cc(OCC(O)CNCC(C)O)c(C(C)C)cc1Cl (stereo not drawn) | 0.85% (inactive) |
| COc1cc(OC)c(OC)cc1CN1CCN(Cc2ccc3c(c2)OCO3)CC1 | 49.8% (inactive) |
| Cc1cc(C)c(NC(=O)CNC(C)(C)C)c(C)c1 | -3.53% (inactive) |
| CN1CCC(N2CCN(c3ccccc3Cl)CC2)CC1 | 55.2% (active) |
| CCN(C(=O)Cc1nc(N)n[nH]1)C1(C(=O)Nc2ccccc2)CCCCC1 | 68.5% (active) |
| COc1ccc(CN2CCC3(CC2)c2ccccc2[C@@H](NC(=O)CSC)[C@@H]3OC)cc1 | 5.12% (inactive) |
| COc1ccc(CN2CCN(C(=O)c3ccc(F)cc3)CC2)cc1OC | 6.68% (inactive) |
| COc1ccc(CN2CCN(Cc3cccnc3)CC2)cc1OCc1ccccc1 | 75.8% (active) |
| Cc1ccc(C(=O)NNC(=O)C2Cc3ccccc3CN2C(=O)c2ccco2)cc1 (stereo not drawn) | 3.81% (inactive) |
| COc1cccc(N2C(=O)CC(N3CCN(C)CC3)C2=O)c1 (stereo not drawn) | 5.95% (inactive) |
